According to PubChem BioAssay (NCI):
The panel holds about 79,000 compounds, 15% with a hit somewhere; the sample as a whole holds those more often. Cut-off read from the data, not from the text of the source: active = growth inhibition above about 70%; inactive = the rest.

Experiments:
[1] = NCI Yeast Anticancer Drug Screen. Data for the rad50 strain (AID 155);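 note: 0% = growth of vehicle-only cultures of the same strain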; details: S. cerevisiae rad50 strain growth inhibition; at 50.0 µM; active compounds read high
How it was run: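 Relative growth inhibition (compound vs vehicle) was measured in yeast with a defined repair-gene alteration.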

[2] = NCI Yeast Anticancer Drug Screen. Data for the mec2-1 strain (AID 157); details: S. cerevisiae mec2-1 strain, at 50.0 µM, active compounds read high
How it was run: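 Cells of the genetically defined mec2-1 yeast strain are incubated with test compound. Inhibition of growth is calculated against vehicle-treated controls.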

[3] = NCI Yeast Anticancer Drug Screen. Data for the sgs1 mgt1 strain (AID 161);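 note: 0% = growth of cultures given vehicle only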; details: S. cerevisiae sgs1 mgt1 strain, at 50.0 µM, active compounds read high
How it was run: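 Inhibition of yeast growth, normalised to vehicle-treated controls, is reported for a strain bearing genetic alterations in DNA damage repair.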

[4] = NCI Yeast Anticancer Drug Screen. Data for the cln2 rad14 strain (AID 165);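 note: 0% = growth equal to vehicle treated cultures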; details: S. cerevisiae cln2 rad14 strain, at 50.0 µM, active compounds read high
How it was run: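 The screen exposed genetically defined yeast (cln2 rad14) to test compounds and scored growth inhibition relative to vehicle-treated controls.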

[5] = NCI Yeast Anticancer Drug Screen. Data for the bub3 strain (AID 167); details: S. cerevisiae bub3 mutant strain, at 50.0 µM, active compounds read high
How it was run: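 Screening used yeast with an engineered genetic alteration affecting cell cycle control. Compound-exposed cultures were compared with vehicle cultures, and reduced growth was taken as inhibition.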

[6] = NCI Yeast Anticancer Drug Screen. Data for the mlh1 rad18 strain (AID 175); details: S. cerevisiae mlh1 rad18 strain growth inhibition; at 50.0 µM; active compounds read high
How it was run: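 Compound-treated yeast growth, normalised to vehicle controls. Strain bears defined DNA repair mutations.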

Measured: growth inhibition

O=C1c2ccccc2C(=O)N1C[P+](c1ccccc1)(c1ccccc1)c1ccccc1
inactive: [1] 41.9% | [2] 28.8% | [3] 32.4% | [4] 16.2% | [5] 2.25% | [6] 12.4%

O=C(OC1C#CCSCC#C/C=C\1)c1ccc2c(c1)C(=O)c1ccccc1C2=O (stereo not given)
inactive: [1] -0.05% | [2] -34% | [3] -53.2% | [4] -37% | [5] -16.9% | [6] -61.6%

CCCCCCCCCCCCCC(N)=O
inactive: [1] -30.8% | [2] -46.5% | [3] -18.2% | [4] 4.85% | [5] -28.7% | [6] -18%

Cc1cc(N(CCC#N)CCC#N)ccc1/C=C(\NC(=O)/C=C/c1ccccc1)C(N)=O
inactive: [1] 3.15% | [2] -7.85% | [3] 15.1% | [4] -10.6% | [5] -33.1% | [6] -15.8%

CCOC(=O)/C=C(/C)N(CC)CC
inactive: [1] 23.9% | [2] -4% | [3] 12.2% | [4] 11.3% | [5] -5.05% | [6] 19.9%

CC(=O)N(C(C)=O)c1ccc2c3c(cccc13)CC2
inactive: [1] 0% | [2] -3.9% | [3] 2.6% | [4] -19.1% | [5] 8.1% | [6] -1.2%

NCC(=O)N1CCCCC1
inactive: [1] 7.05% | [2] 9.75% | [3] 4.95% | [4] -8.15% | [5] -2.1% | [6] 7.7%

O=C1c2ccccc2C(=O)N1CNc1cccc(NCN2C(=O)c3ccccc3C2=O)c1
inactive: [1] -3.9% | [2] -11.7% | [3] -9.75% | [4] 16.1% | [5] 1.2% | [6] -2.15%

N#CC(=Nc1ccc2ccccc2c1)C1=C(O)c2ccccc2C1=O
inactive: [1] 15.8% | [2] -3.2% | [3] 0.2% | [4] -30.4% | [5] 10.2% | [6] 11.8%

O=C(N/N=C/c1ccccc1)C1CC1
inactive: [1] 9.35% | [2] -10.2% | [3] 10.2% | [4] 8% | [5] 9.35% | [6] 1.85%

CC(=O)CC1CCC(CC(C)=O)CC1 (stereo not given)
inactive: [1] 13.1% | [2] 7.2% | [3] -13.3% | [4] -66.3% | [5] -4.1% | [6] -23.5%

[O-]/[N+](=C\c1cccc(O)c1)c1ccccc1
inactive: [1] -1.75% | [2] 16.4% | [3] 11.8% | [4] -21.2% | [5] -5.5% | [6] 15%

O=c1[nH][nH]c(=O)c2c1nc(SCCc1ccccc1)n2Cc1ccccc1
inactive: [1] 26.4% | [2] 4.55% | [3] 11.7% | [4] 19.4% | [5] 1.8% | [6] 14.8%

COC(=O)C(C(=O)C(=O)Nc1nc2ccc([N+](=O)[O-])cc2s1)c1nc2ccc(Cl)cc2[nH]c1=O (stereo not given)
inactive: [1] 10.3% | [2] 17.5% | [3] 21.4% | [4] 26.8% | [5] 15% | [6] -3.1%

c1ccc2c(c1)cc1n2CCc2c-1[nH]c1ccccc21
inactive: [1] 26.2% | [2] 18.6% | [3] 4.2% | [4] 18.1% | [5] 19.9% | [6] 20.9%

CCc1ccc(COC(=O)NC)nc1
inactive: [1] 38% | [2] -0.75% | [3] 4% | [4] -18% | [5] -0.2% | [6] 19.6%

CN(C)Cc1ccnc(Cl)n1
inactive: [1] -16.2% | [2] 20.1% | [3] -16.8% | [4] -34.5% | [5] -13.3% | [6] -8.1%

CCCCNC(=S)/N=C/c1c(O)c2ccccc2[nH]c1=O
inactive: [1] -39.7% | [2] -15.2% | [3] -52.9% | [4] -18.9% | [5] 3.9% | [6] -41%

CCOC(=O)C(=CNc1cc(C(F)(F)F)ccc1N1CCOCC1)C(=O)OCC
inactive: [1] -1.4% | [2] -15.2% | [3] -9.5% | [4] 18.6% | [5] 2.25% | [6] -0.1%

CCCCCn1[nH]nc(C(=O)OC)c1=O (tested in a mixture with another compound)
inactive: [1] 18.8% | [2] 17.1% | [3] 23.1% | [4] 27.5% | [5] 30.5% | [6] 34.4%

CC(=O)OC(OC(C)=O)c1ncccc1C(=O)OC(C)C
inactive: [1] -14.6% | [2] -13.2% | [3] -14.7% | [4] 10.8% | [5] -8.45% | [6] -21.7%

C[Si](C)(C)N1N=NC2C(=O)N(c3ccccc3)C(=O)C21 (stereo not given)
inactive: [1] -10.4% | [2] -0.5% | [3] -13.4% | [4] 0.1% | [5] 0.4% | [6] -7.4%

COc1ccccc1NC(=O)C(Cc1ccccc1)NC(C)=O (stereo not given)
inactive: [1] 25.2% | [2] 3.7% | [3] -1.85% | [4] -51.5% | [5] 8.2% | [6] 2.65%

Brc1cccc(-c2nnc(-c3cccc4ccccc34)o2)c1
inactive: [1] 1% | [2] -11.2% | [3] 0.5% | [4] -39.2% | [5] 6.7% | [6] -8.55%

COC(=O)CC(c1ccc2c(c1)OCO2)N1CCOCC1 (stereo not given)
inactive: [1] -6.3% | [2] 31.3% | [3] 19.5% | [4] -6.1% | [5] 21.2% | [6] 42.9%

CC1=CC2C3C(=O)OC(=O)C3C1C(Cc1ccccc1)N2C (stereo not given)
inactive: [1] 14.5% | [2] -1.85% | [3] 10.6% | [4] 12.9% | [5] -6.55% | [6] 21.5%

COc1cc(NCCCCCNC(C)C)c2ncccc2c1OC
inactive: [1] -15.1% | [2] -9.9% | [3] -1.95% | [4] -11.3% | [5] 9.05% | [6] -3.1%

Nc1cc(Cl)nc(N)n1
inactive: [1] -12.2% | [2] -16.4% | [3] 9.9% | [4] 0.1% | [5] -5.4% | [6] 17.6%

CC1(C)OC(=O)C(=Cc2ccc(O)cc2)C(=O)O1
inactive: [1] -20.9% | [2] -9.45% | [3] -34.5% | [4] -4.6% | [5] -21.5% | [6] -34.3%

Clc1ccc(OCc2nnc3n2N=C(c2ccc(Br)cc2)CS3)cc1
inactive: [1] 5.5% | [2] 8.35% | [3] 8.8% | [4] 7.05% | [5] -5% | [6] 13.6%

CCCC1C(CC)C(NC)C(C#N)(C#N)C1(C#N)C#N (stereo not given)
inactive: [1] 7.05% | [2] 38.9% | [3] 8.95% | [4] 26.3% | [5] 8.3% | [6] 7.25%

O=C(Cc1ccccc1)N/N=C(\C1=Nc2ccc([N+](=O)[O-])cc2NC1O)C(O)c1ccc([N+](=O)[O-])cc1 (stereo not given)
inactive: [1] 10% | [2] 9.6% | [3] 1.7% | [4] 18.2% | [5] 20.6% | [6] 18.2%

COCOc1ccc(C(=O)C(C)c2ccc(OCOC)cc2OCOC)c(O)c1 (stereo not given)
inactive: [1] 39.4% | [2] 17.2% | [3] 26.8% | [4] 23.2% | [5] 40.8% | [6] 36.8%

COc1ccc(-c2cc(-c3ccccc3)n(C3OCC(OC(C)=O)C(OC(C)=O)C3OC(C)=O)c(=S)c2C#N)cc1 (stereo not given)
inactive: [1] 12.1% | [2] 18.9% | [3] -12.7% | [4] 4.55% | [5] -3.6% | [6] 32.4%

COc1ccc(C2(c3ccc(OC)cc3)c3ccccc3Cc3c(OC)cccc32)cc1
inactive: [1] -1.55% | [2] 16.7% | [3] -5.65% | [4] 2.8% | [5] -11.2% | [6] 6.4%

CCCNC(=O)Nc1ccc(OCC)cc1
inactive: [1] 0.1% | [2] -11.3% | [3] -14.8% | [4] -36.8% | [5] 2.2% | [6] 5.5%

S=c1cn[nH]c2ccccc12
inactive: [1] 16% | [2] 40.1% | [3] 16.9% | [4] 7.85% | [5] 49.6% | [6] 37.6%

O=C1NC(=O)C2(CCN(Cc3ccccc3)CC2)N1c1ccccc1
inactive: [1] 8.95% | [2] 0.1% | [3] -5.1% | [4] 6% | [5] 13.3% | [6] 3.15%

CCCCC(CC)COB(OCC(CC)CCCC)OCC(CC)CCCC (stereo not given)
inactive: [1] -41% | [2] -38.3% | [3] -22.1% | [4] -0.8% | [5] -23.2% | [6] -24.3%

COc1ccc(C2OC23CC(C)(C)c2ccccc2C3=O)cc1 (stereo not given)
inactive: [1] -3.8% | [2] 1.65% | [3] -0.05% | [4] -11% | [5] 16.3% | [6] -1.1%
